Screening data from PubChem BioAssay.
Only a selection was taken, and hits are over-represented in it overall.
Dicer inh – blocks human Dicer maturation of pre-miR-21; Q9UPY3; cat-ELCCA pre-miR-21 Dicer processing, chemiluminescence; stronger effect = higher value; z-score at 25 µM; 6% of 47,000 active; AID 1347074; in the data active = z-score above about 3, passing the limit was not always enough;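 note: plate controls were vehicle for no effect and no enzyme for full effect; higher signal means more uncleaved substrate so more Dicer inhibition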
* = called active by the depositor.

SMILES	Dicer inh
C/C(=N\Nc1c(Cl)cc(Cl)cc1Cl)c1ccc(C#CC(C)(C)O)s1	3.2*
c1ccc(CSc2nnnn2-c2ccccc2)cc1	-1.3
C=CCn1c(N)cc(=O)nc1SCC(=O)Nc1ccccc1	0.4
O=C(O)c1nn2c(c1Br)NC(c1ccccc1)CC2C(F)(F)F (centres undefined)	-0.34
COc1cc([C@@H]2c3cc4c(cc3[C@@H](O[C@@H]3O[C@@H]5CO[C@@H](C)O[C@H]5[C@H](O)[C@H]3O)[C@H]3COC(=O)[C@H]23)OCO4)cc(OC)c1O	0.42
Cc1ccc(-c2n[nH]c(S(C)(=O)=O)c2C#N)cc1	-2.1
Cc1c(C#N)c(Sc2ccccn2)nc2ccccc12	-1.1
O=C(Nc1ccccc1)Oc1cccc(N2CCOCC2)c1	3.3*
CCOC(=O)/C(C#N)=N/Nc1c(S(=O)(=O)Cc2ccco2)csc1C(=O)OC	2.1
COc1ccc(C2SCC(=O)N2c2c(C)n(C)n(-c3ccccc3)c2=O)c(OC)c1 (centres undefined)	-0.71
O=c1cc(-c2ccccc2)oc2ccc(Cl)cc12	-1
CC1CC(NC(=S)NC2CC3CC2C2C=CCC32)CC(C)(C)C1 (centres undefined)	3.1*
Oc1c(C(Nc2ccccc2Cl)c2ccccn2)ccc2cccnc12 (centres undefined)	14
CC12CN3CC(C)(CN(C1)C3c1ccc3ccccc3c1O)C2=O (centres undefined)	-2.2
CCc1ccc(NCN2C(=O)c3ccccc3C2=O)cc1	2.7
N#CC(C(=O)c1cccs1)=C1SCCS1	3.8*
O=C(CSc1nc2ccccc2nc1N1CCCC1)N1CCN(c2ccc(F)cc2)CC1	2.6
COC(=O)c1sc(N2CCCC2)c(S(=O)(=O)C(C)C)c1N	-0.38
Cc1ccc(S(=O)(=O)NC(=O)NC2CCCc3ccccc32)cc1 (centres undefined)	0.81
O=C(Nc1nc(-c2ccccc2)cs1)C1CC1	6.7
Cc1[nH]n(-c2ccccc2)c(=S)c1C=Nc1ccccc1Cl	-5.4
C=CCNc1nc2c(c(=O)n(C)c(=O)n2C)n1CCC(C)C	1.5
CCCCOc1ccc(C2c3c(oc4ccccc4c3=O)C(=O)N2c2ccccn2)cc1OCC (centres undefined)	4.6*
CC(c1ccccc1)C1CC(=O)N(Cc2ccco2)C1=O (centres undefined)	1.9
C=C(C)CSC1=C(C#N)C(c2ccc(OCC)cc2)C(C(=O)OC)C(=O)N1 (centres undefined)	0.72
SMILES	Dicer inh
O=S(=O)(Nc1cccnc1Oc1ccc(Cl)cc1)c1ccc(Cl)cc1	-0.24
Cc1cc2nc(-c3cccc(Br)c3)cc(C(F)(F)F)n2n1	-1.5
CS(=O)(=O)c1ccc2sc(NC(=O)c3cc4ccccc4o3)nc2c1	-0.08
O=C(CSc1n[nH]c(-c2ccco2)n1)c1ccc(O)cc1O	10*
COc1ccc(N(C2C=CS(=O)(=O)C2)S(=O)(=O)c2ccc(Cl)cc2)cc1 (centres undefined)	-1
Cc1c(C(=O)N(Cc2ccccc2)C2CCS(=O)(=O)C2)oc2ccccc12 (centres undefined)	1.1
Clc1ccc(C2=NN3C(C2)c2ccccc2OC3c2ccncc2)cc1 (centres undefined)	6*
CCCN1C(=O)C2(/C(=C(/O)c3ccc(C)cc3)C(=O)C(=O)N2CCCN(C)C)c2ccccc21 (centres undefined)	0.61
O=C(Nc1cc(C(F)(F)F)cc(C(F)(F)F)c1)c1csc(-c2ccc(Cl)cc2)c1	0.43
Nc1ccc2oc(-c3ccccc3F)nc2c1	2.3
CN(C)c1ccc(/C=C/C=C/C23NC(=O)CN2c2ccccc2C3(C)C)cc1 (centres undefined)	0.94
Cn1c(=O)n(CC(=O)O)c(=O)c2c1nc1n2CCCN1c1cccc(Cl)c1	1.5
COC(=O)C1C(=O)CC(C)(O)C(C(=O)OC)C1c1ccc(Cl)cc1 (centres undefined)	-0.75
O=c1[nH]c(CSc2nnc(-c3ccccn3)o2)nc2ccccc12	0.9
Cc1cccc2nc(-c3cc4ccccc4s3)oc(=O)c12	-0.57
CCS(=O)(=O)n1nc(-c2ccccc2)nc1N	3.3*
Cc1n[nH]c(C)c1CCCOc1ccc(F)cc1	-2.8
O=S(=O)(Nc1ccccc1N1CCOCC1)c1ccc2c(c1)OCC2	7.6
CC(C)(C)c1ccc(O)c(/C(=N/O)c2ccccc2)c1	-0.06
CCCn1c(=O)c2[nH]cnc2n(-c2ccc(Cl)cc2)c1=O	1.7
CCN1C(=O)c2cccc3c(S(=O)(=O)NC(Cc4ccccc4)C(=O)O)ccc1c23 (centres undefined)	-0.77
Cc1ccc(N(C(=O)c2ccc(Cl)cc2)C2C=CS(=O)(=O)C2)cc1 (centres undefined)	-1.8
O=[N+]([O-])c1c(Nc2ccc(Cl)cc2)n[nH]c1-c1nnco1	0.68
O=S(=O)(c1ccc(-c2ccccc2)cc1)N1CCSC1c1ccccc1 (centres undefined)	3.8*
Cc1cc(=O)[nH]c2c1c(-c1cccs1)nn2C	-0.94
SMILES	Dicer inh
Cc1cc(=O)oc2c1c(C)nn2-c1ccccc1	-0.2
O=C1C(=O)N(CCO)C(c2ccc(F)cc2)/C1=C(/O)c1ccc(Cl)cc1 (centres undefined)	-1.4
CN1C(=O)CC(NCc2ccc3c(c2)OCO3)C1=O (centres undefined)	-0.41
CCOC(=O)c1c(C)n(-c2ccc(OC)cc2)c2ccc(O)cc12	4.7*
O=C(O)CCCC(=O)N1CCc2c([nH]c3ccccc23)C1C(F)(F)F (centres undefined)	-0.64
CC1(C)CC(=O)C2=C(C1)c1c(ccc3ncccc13)NC2c1ccc(O)c(O)c1 (centres undefined)	1.7
CCc1ccc2c(-c3cccc(Cl)c3)nc(=O)n(CC)c2n1	-1.4
FC(F)(F)c1cnc(N2CCC(Nc3ncnc4scc(-c5ccccc5)c34)CC2)c(Cl)c1	-1.3
COc1ccc(NC(=O)Nc2nnc(COc3ccccc3F)s2)cc1	3.5*
COc1cccc(OCc2nc(-c3ccncc3)no2)c1	-2
CC(C)(C)c1ccc(-c2nnnn2-c2ccccc2C(F)(F)F)cc1	-2.5
CCOc1ccc(N(C)S(=O)(=O)c2ccc(Cl)cc2)cc1	3.1*
COc1cccc(/C=N/n2cnc3c(cnn3-c3ccccc3)c2=O)c1	-0.2
Cc1nnc(SCc2cc(=O)c3c(=O)n(-c4ccccc4)[nH]c3[nH]2)s1	-0.88
Cc1csc2ncnc(SCC(=O)NNS(=O)(=O)c3cc(C(F)(F)F)cc(C(F)(F)F)c3)c12	-0.75
CC(=O)n1cc(/C=C2/N=C(c3ccccc3)OC2=O)c2ccccc21	3*
Clc1ccc(-c2nnnn2-c2ccc(Cl)c(Cl)c2)cc1Cl	-5.9
Nc1nc(Nc2cccc(F)c2)sc1C(=O)c1ccc(F)cc1	3.2
COC(=O)c1ccc(C2Nc3ccccc3NC3=C2C(=O)CC(C)(C)C3)cc1 (centres undefined)	-0.32
CCOC(=O)c1c(NC(=O)Cn2nc(C(F)(F)F)c3c2CCC3)sc2c1CCCC2	0.11
Cc1cc(C)n2c(Br)c(CSc3nnnn3-c3ccccc3)nc2n1	4.2*
CCc1cc2c(=O)c(-c3nc4ccccc4[nH]3)coc2c(CN2CCC(C)CC2)c1O	4.9*
CSc1nc(C)cc(OCCO)n1	-0.06
Cn1c(/C=C/c2ccc3c(c2)OCO3)nc2ccccc2c1=O	6.2*
N=C(N=C(N)N)N1CCOCC1	-0.15
CC1CCN(C(=O)Cn2cc(C(=O)C3CC3)c3ccccc32)CC1	5.1*
